Shown are actives, neighbours in structure and some others; about 4.8% of the full set was active somewhere.
USP1 inh – inhibitors of human USP1/UAF1 deubiquitinase; 390,000 tested, 0.23% active; O94782; recombinant USP1/UAF1, Ub-Rhodamine cleavage fluorescence; Potency, µM (titrated, usually from 57.1 µM), for the others: at the highest dose activity change, negative = inhibition, usual class: inhibitors; also: potency is read from the fitted curve at half-maximal effect; % is scaled to controls: 0 for no effect and ±100 for the full control effect; nearly all actives have a fitted effect of over 60% in size
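1 nM enzyme complex + cpd, 15 min RT; start with Ub-Rho 150nM final; kinetic fluorescence ex 480/em 540, 6 reads q60 s. Buffer 50mM HEPES pH 7.8, 0.5mM EDTA, 0.1 mg/ml BSA, 1mM TCEP, 0.01% Tween-20.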
IL1B secr inh – inhibitors of inflammasome signaling (IL-1 beta secretion); AID 743279; 360,000 tested, 4.7% active; activity change, % at 57.5 µM; THP-1 LPS/ATP IL-1B secretion, AlphaLISA, 16 h; hits give low values; in the data active = activity change below about -50%; inconclusive = mostly about -30% to -49%; also: % is scaled to controls: 0 for no effect and ±100 for the full control effect
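THP-1 cells pretreated 1 hr with compounds (up to 57.5 uM final), then stimulated with LPS (250 ng/mL final) plus ATP (1.25 mM final); secreted IL-1B measured by AlphaLISA after 16 hr, decreased signal indicating inhibition.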
USP2a block – blocks human ubiquitin-specific protease USP2a; O75604; USP2 core, Ub-CHOP2 coupled fluorogenic reporter, 485/531; Potency, µM (titrated, usually from 38.3 µM), for the others: at the top dose activity change, negative = inhibition, usual class: inhibitors; 330,000 tested, 0.01% active; AID 463254;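 also: potency is read from the fitted curve at half-maximal effect; plate controls were DMSO wells for no effect and full inhibition by NEM control for full effect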
Target sequence (O75604 whole entry, looked up): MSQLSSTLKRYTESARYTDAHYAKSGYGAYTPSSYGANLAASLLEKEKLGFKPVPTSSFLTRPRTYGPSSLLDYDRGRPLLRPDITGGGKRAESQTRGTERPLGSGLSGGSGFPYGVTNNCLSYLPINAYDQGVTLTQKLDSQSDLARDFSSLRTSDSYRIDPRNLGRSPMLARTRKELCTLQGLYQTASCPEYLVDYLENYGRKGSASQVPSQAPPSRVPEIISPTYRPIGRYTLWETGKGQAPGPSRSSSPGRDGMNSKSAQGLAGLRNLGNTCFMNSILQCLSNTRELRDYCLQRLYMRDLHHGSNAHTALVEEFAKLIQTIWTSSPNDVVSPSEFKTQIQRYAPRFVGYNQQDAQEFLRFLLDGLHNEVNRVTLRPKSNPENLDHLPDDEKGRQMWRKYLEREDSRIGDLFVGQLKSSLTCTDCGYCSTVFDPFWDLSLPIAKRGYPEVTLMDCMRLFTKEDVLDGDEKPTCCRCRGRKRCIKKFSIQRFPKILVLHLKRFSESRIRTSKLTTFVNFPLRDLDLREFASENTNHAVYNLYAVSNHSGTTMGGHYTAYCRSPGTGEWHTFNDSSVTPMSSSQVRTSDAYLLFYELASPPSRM
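USP2 core (10nM final) preincubated 30min RT with compound in 20mM Tris-HCl pH 8.0, 2mM CaCl2, 2mM beta-mercaptoethanol, 0.05% CHAPS; 25nM Ub-CHOP2 plus 25nM reporter substrate added, fluorescence (Ex485/Em531) read after 60min.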
ATXN2 expr inh – ATXN2 expression inhibition | HEK-293 ATXN2-luciferase reporter, luminescence, 24 h | Potency, µM (titrated, usually from 57 µM), for the others: top-dose activity change, negative = inhibition, most hits filed as inhibitors | 360,000 tested, 0.72% active | AID 1745845; also: potency is read from the fitted curve at half-maximal effect; % is scaled to controls: 0 for no effect and ±100 for the full control effect; nearly all actives have a fitted effect of over 55% in size
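qHTS (up to 57 uM final) was run with 24 h compound exposure of reporter cells at 37 °C. Each well was multiplexed: SteadyGlo luminescence measured ATXN2-luciferase expression after a fluorogenic Gly-Phe-AFC viability readout (25 uM final).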
S2 tox – reduces viability in counter-screen for ATXN expression inhibitors. S2 cells (HEK-293 line with an ATXN2-luciferase reporter) viability, CellTiter-Fluor protease fluorescence, 24 h. Potency, µM (titrated, usually from 56.7 µM), hits mostly cytotoxic. 400,000 tested, 0.49% active; also: potency is read from the fitted curve at half-maximal effect; nearly all actives have a fitted effect of over 40% in size
* marks the source's active call; other numbers are inactive results; i = inactive; ? = inconclusive; . = no result shown; [ ] = dose if it differs, or a comment. Unless noted, calls follow the shape of the dose curve; as a rule, active = well fitted curve in the direction sought with a large enough effect; inconclusive = small, poorly fitted or top-dose-only effect, or another doubt; inactive = no such curve, though single readings can be large; an effect the other way counts as inactive or inconclusive.

SMILES	USP1 inh	IL1B secr inh	USP2a block	ATXN2 expr inh	S2 tox
CC(=O)N(C(C)=O)C1=C(C#N)C2(CCCCC2)Cc2ccccc21	-5%	-74*	0%	-10%	i
COc1ccc2c(c1)-c1nc(-n3ncc(C(=O)NC(C)(C)CO)c3C3CC3)ncc1CC2	.	.	.	.	i
CC(C)(C)NC(=O)c1cccc(NC(=O)c2ccc(NC(=O)c3ccco3)cc2)c1	-19%	-70*	-1%	-36%	?
c1ccc(-c2nc(N3CCCCCC3)c3ccccc3n2)nc1	-14%	-84*	-11%	?	11µM*
CCSc1nnc(NC(=O)c2ccc(Br)s2)s1	1%	-22	1%	27%	i
CN[C@@H]1[C@@H](O[C@H]2O[C@H](CO)[C@@H](N)[C@H](O)[C@H]2O)O[C@H]2C[C@@H](N)[C@@H](O[C@H]3[C@H](O)[C@@H](O)[C@H](N)C[C@@H]3N)O[C@@H]2[C@@H]1O	.	.	.	.	i
COc1ccccc1N=Nc1ccc(O)c2ncccc12	?	20	-8%	.	16µM*
CCCCCOC(=O)C1=C(C)NC(=O)NC1c1ccc2c(c1)OCO2 (centres undefined)	-15%	-54*	-1%	-26%	i
CCOc1ccc(C(=O)CC(C(=O)O)N2CCN(Cc3ccccc3)CC2)cc1 (centres undefined)	-2%	0	0%	11%	i
Nc1n[nH]c(N)c1N=Nc1ccc(Cl)cc1Cl	-11%	-57*	-1%	18%	?
CC[C@]1(c2cccc(C)c2)C(=O)N(C(=O)OC)N1C(=O)OC	-6%	-105*	0%	-8%	i
COc1cccc(NC(=O)C2CCN(C(=O)[C@@H]3Cc4ccccc4CN3)CC2)c1	-29%	-10	2%	13%	i
CCOc1ccc(NC(=O)CCCNC(=O)Cn2cnc3sc(C)c(C)c3c2=O)cc1	-9%	9	1%	0%	?
COc1ccc(/C=C(/C(=O)c2cccs2)N2C=CC=CC2=C(C#N)C#N)cc1	-26%	-95*	3%	.	?
Cc1cccc(C(=O)Nc2ccc3oc(-c4ccncc4)nc3c2)c1	-22%	.	.	.	.
CCN(CC)CCN(Cc1cc2cccc(C)c2[nH]c1=O)C(=S)Nc1ccccc1	-9%	-80*	2%	4%	i
CCCS(=O)(=O)c1c(S(=O)(=O)CCC)c2c(C)cccn2c1C(=O)N/N=C/c1cc(O)cc(O)c1	-7%	81	-4%	7.9µM*	i
CN1CCN(/N=C/c2ccc(N(c3ccccc3)c3ccccc3)cc2)CC1	-6%	-51*	-1%	0.84µM*	.
Nc1ncnc(Oc2ccccc2F)c1[N+](=O)[O-]	-16%	-89*	12%	15%	i
Cc1ccc(/C=C2\CCC(C3CCCC3)C2=O)cc1 (centres undefined)	-20%	5	3%	44%	i
c1cc(-c2cc3c(o2)CCCC3OCCN2CCOCC2)cs1 (centres undefined)	.	-11	.	12%	i
Cc1ccc(OCCCCCCN2CCNCC2)c(Br)c1	-10%	-89*	.	11%	?
COc1ccc(-c2csc(NC(=O)c3ccccc3S(C)(=O)=O)n2)cc1	1%	-95*	3%	.	i
O=C(CCN1C(=O)/C(=C/c2cccs2)SC1=S)Nc1cccc(O)c1	-13%	-82*	1%	12%	i
COc1ccccc1CCc1nc2ccccc2n1C1CCN(C(=O)c2cn3ccsc3n2)CC1	.	.	.	.	i
SMILES	USP1 inh	IL1B secr inh	USP2a block	ATXN2 expr inh	S2 tox
CC1=Nc2ccccc2/C1=C\c1nc(-c2ccc(C(F)(F)F)cc2)oc1O	13µM*	0	5%	-10%	i
COc1cc(/C=C2\SC(=Nc3ccccc3)N(CCc3c[nH]c4ccccc34)C2=O)ccc1OC(C)C(=O)O (centres undefined)	1%	?	-1%	-11%	i
Cc1c(-c2nsc(NC(=O)c3cccs3)n2)nnn1-c1ccc(Br)cc1	-20%	.	.	?	32µM*
COc1ccc(OC)c(NC(=O)c2ccc(CSc3nnc(C)s3)cc2)c1	-7%	-60*	2%	-11%[11.3 µM]	i
COCCCNC(=O)C[C@@H]1C[C@@]2(C(=O)OC)CC(C)(C)CC=C2N(Cc2ccc3c(c2)OCO3)C1=O	.	-18	.	.	.
Cc1cnc(C)c(-c2cccc3c2OC(CNC(=O)c2cc(C)on2)C3)n1 (centres undefined)	.	.	.	.	i
O=C(NN=C(c1ccccc1)c1ccccn1)c1ccccc1	-13%	-99*	-6%	4µM*	?
Cc1ccc2nc(C(=O)N3CCc4c([nH]c5ccccc45)C3c3ccccn3)cn2c1 (centres undefined)	-10%	-59*	2%	3%	i
Cc1c(C(=O)Nc2cccc(C(F)(F)F)c2)oc2ccc(S(=O)(=O)N3CCC4(CC3)OCCO4)cc12	-3%	.	.	.	.
Cc1ccc(Cl)cc1NC(=O)c1cc2ccccc2cc1O	-8%	-90*	2%	.	i
COc1ccc(NC(=O)c2cc3c(s2)-c2c(C)cccc2OC3)cc1Cl	1%	.	.	-3%	i
COC(=O)c1ccc(-c2ccc(/C=N/N3C(=O)C4C5C=CC(C6CC56)C4C3=O)o2)cc1 (centres undefined)	-5%	-57*	0%	11%	i
CCN(CC)CCN(C(=O)c1ccc2c(c1)OCCO2)c1nc2c(Cl)cccc2s1	-12%	-66*	0%	-26%	i
COc1cc(/C=C2\SC(=Nc3ccccc3OC)NC2=O)ccc1O	-25%	-60*	5%	0%	?
CCOc1ccc(C(=O)CC(C(=O)O)N2CCCCC2)cc1 (centres undefined)	-13%	-57*	0%	-1%	i
Cc1ccc2cc(CN(CCCO)S(=O)(=O)c3cccc4nsnc34)c(=O)[nH]c2c1C	-12%	31	0%	-5%	i
O=C(NCCCN1CCOCC1)c1cnn(-c2ncc3c(n2)-c2ccccc2CC3)c1C1CC1	.	.	.	.	i
CCOC(=O)C1CCCN(C(=O)Cn2ncn3c(cc4sc(CC)cc43)c2=O)C1 (centres undefined)	-22%	.	.	.	.
COc1ccc(N(C(=O)c2snc(C(N)=O)c2N)C(C(=O)NC2CCCC2)c2ccco2)cc1 (centres undefined)	?	-15	-1%	6%	?
CC(=O)Nc1ccc(Nc2nc(-c3sc(NC(C)=O)nc3C)cs2)cc1	-16%	-95*	0%	-37%	?
COc1ccc(CC(N)c2csc(Nc3ccc(C(C)=O)cc3)n2)cc1 (centres undefined)	.	-14	.	0%	i
CCC(=O)Nc1cccc(C(=O)/C=C/c2cccs2)c1	-5%	-95*	6%	.	?
O=C(c1ccccc1F)N(Cc1cc2cc3c(cc2nc1N1CCOCC1)CCC3)CC1CCCO1 (centres undefined)	.	.	.	.	i

Source: PubChem BioAssay
